Set-up in all cases: scale not given: direction of the effect not stated beside the values
The target in test [1] is Protein translocase subunit SecA (Escherichia coli (strain K12)) (UniProt P10408). As to the kind of experiment: Assay to Identify E. coli SecA ATPase Inhibitors. Format: functional. Conditions: 30 µM.
In test [2] the target is T1, Ubiquitin-activating enzyme e1, putative (Leishmania donovani (strain BPK282A1)) (UniProt E9BSI1).
T1 sequence (whole entry): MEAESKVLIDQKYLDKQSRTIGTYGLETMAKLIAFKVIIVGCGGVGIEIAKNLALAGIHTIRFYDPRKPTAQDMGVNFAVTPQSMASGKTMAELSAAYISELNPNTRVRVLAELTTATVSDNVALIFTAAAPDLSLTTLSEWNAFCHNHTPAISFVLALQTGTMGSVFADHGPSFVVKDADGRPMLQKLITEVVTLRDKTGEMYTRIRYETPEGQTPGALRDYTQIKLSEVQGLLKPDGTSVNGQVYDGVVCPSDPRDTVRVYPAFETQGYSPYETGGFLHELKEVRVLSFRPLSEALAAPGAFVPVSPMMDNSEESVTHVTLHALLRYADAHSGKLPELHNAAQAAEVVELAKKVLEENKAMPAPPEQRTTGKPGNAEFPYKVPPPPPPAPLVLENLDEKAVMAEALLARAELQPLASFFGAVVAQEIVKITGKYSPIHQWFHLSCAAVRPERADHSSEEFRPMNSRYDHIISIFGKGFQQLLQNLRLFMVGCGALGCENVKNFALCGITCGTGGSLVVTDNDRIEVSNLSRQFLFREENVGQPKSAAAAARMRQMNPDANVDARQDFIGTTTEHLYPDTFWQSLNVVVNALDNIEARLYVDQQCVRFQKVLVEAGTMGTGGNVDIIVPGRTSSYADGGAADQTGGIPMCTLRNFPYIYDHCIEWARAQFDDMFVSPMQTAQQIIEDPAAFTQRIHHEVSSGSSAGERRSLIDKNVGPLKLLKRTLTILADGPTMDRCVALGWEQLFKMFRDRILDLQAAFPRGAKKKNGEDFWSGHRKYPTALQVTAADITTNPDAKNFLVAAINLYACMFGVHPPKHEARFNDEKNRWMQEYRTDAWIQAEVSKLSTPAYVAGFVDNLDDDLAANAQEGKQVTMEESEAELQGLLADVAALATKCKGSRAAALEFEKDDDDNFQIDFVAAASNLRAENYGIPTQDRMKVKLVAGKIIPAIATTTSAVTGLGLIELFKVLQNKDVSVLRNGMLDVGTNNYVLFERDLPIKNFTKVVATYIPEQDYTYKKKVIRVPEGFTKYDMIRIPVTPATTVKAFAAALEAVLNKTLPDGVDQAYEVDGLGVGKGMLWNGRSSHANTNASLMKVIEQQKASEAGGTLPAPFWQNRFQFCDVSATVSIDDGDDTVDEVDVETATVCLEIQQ
The experiment in a line: Leishmania donovani Ubiquitin Activating Enzyme (LdE1). Conditions: 30 µM. The class given is functional.

The target of test [3] is AMP-activated protein kinase, AMPK (Homo sapiens) (UniProt P54646+O43741+P54619+Q9UGJ0+Q9Y478+Q13131+Q9UGI9). As to the kind of experiment: AMP-dependent Kinase enzyme assay. An in vitro enzyme assay that detects ADP turnover that is directly proportional to AMPK activity. This uses naive AMPK that is activated during the assay with MK-8722. Conditions: 30 µM. The class given is functional.

The target of test [4] is Sialic acid-binding Ig-like lectin 9 (Homo sapiens) (UniProt Q9Y336). As to the kind of experiment: Hs-Siglec9 ALPHAscreen SOP 20170721. Conditions: 10 µM.
The test system of test [5] is Trypanosoma cruzi. The experiment in a line: Trypanosoma cruzi phosphomannomutase and mannose-1-phosphate guanylyltransferase assay. The class given is functional. Conditions: 10 µM.
In test [6] the target is T2, Arginase-2, mitochondrial (Homo sapiens) (UniProt P78540).
T2 sequence (whole entry): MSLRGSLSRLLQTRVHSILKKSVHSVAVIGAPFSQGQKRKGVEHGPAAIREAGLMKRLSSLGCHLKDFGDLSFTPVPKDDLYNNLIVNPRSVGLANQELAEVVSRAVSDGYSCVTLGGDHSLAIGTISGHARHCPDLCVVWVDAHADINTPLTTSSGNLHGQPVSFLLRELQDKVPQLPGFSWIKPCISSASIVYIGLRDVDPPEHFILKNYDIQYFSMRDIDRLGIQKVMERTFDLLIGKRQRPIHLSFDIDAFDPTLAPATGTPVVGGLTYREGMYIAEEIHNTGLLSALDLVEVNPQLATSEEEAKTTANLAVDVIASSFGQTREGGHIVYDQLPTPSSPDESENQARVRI
As to the kind of experiment: in vitro enzyme assay to detect the production of urea directly proportional to the activity of Arginase II. Further: in the data most compounds retested in dose-response had high values. Format: functional. Conditions: 33.3 µM.

In test [7] the target is T3, Proteasome subunit beta (Trypanosoma cruzi) (UniProt O96673).
T3 sequence (whole entry): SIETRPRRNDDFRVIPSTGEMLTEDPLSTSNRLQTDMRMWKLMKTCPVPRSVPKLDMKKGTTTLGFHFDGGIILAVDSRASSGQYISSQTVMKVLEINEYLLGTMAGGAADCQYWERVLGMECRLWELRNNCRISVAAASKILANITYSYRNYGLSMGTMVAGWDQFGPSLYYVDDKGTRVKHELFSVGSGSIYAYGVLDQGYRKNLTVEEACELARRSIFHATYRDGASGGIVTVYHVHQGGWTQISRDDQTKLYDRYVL
As to the kind of experiment: Trypanosoma cruzi proteasome chymotrypsin-like activity (TcProtChymo) assay. Further: in the data most compounds retested in dose-response had high values. Format: functional. Conditions: 9.37 µM.

The species entered for test [8] is Homo sapiens. As to the kind of experiment: To identify inhibition of the IFN signalling (Jak-Stat) pathway via expression of an eGFP reporter gene under the control of an IFN-stimulated response element (ISRE) containing MxA promoter. The class given is functional. Conditions: 30 µM.
Test [9] has as its target T4, Tyrosyl-tRNA synthetase, putative (Trypanosoma cruzi (strain CL Brener)) (UniProt Q4DSP6).
T4 sequence (whole entry): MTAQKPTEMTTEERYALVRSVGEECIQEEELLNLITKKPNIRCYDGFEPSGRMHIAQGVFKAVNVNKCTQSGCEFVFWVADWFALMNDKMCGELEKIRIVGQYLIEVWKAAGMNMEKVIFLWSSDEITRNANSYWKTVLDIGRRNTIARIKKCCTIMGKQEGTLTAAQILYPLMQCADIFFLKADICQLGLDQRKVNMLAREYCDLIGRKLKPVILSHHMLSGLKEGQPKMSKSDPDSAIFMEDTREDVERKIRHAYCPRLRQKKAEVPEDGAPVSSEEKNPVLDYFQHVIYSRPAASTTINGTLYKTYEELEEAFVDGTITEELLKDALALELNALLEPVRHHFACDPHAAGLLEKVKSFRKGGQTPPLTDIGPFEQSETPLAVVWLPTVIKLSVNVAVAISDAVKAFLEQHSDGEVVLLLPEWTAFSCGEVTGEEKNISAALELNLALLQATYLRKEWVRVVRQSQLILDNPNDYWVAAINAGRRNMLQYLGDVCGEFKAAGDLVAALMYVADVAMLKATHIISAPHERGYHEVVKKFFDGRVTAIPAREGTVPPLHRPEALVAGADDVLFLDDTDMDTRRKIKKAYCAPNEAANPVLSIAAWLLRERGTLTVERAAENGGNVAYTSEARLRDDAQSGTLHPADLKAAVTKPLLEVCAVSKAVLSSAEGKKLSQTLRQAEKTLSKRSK
As to the kind of experiment: Trypanosoma cruzi tyrosyl tRNA synthetase (TcYRS) _High Tyrosine SOP. Further: in the data most compounds retested in dose-response had high values. The class given is functional. Conditions: 30 µM.

The target of test [10] is T4, Tyrosyl-tRNA synthetase, putative (Trypanosoma cruzi (strain CL Brener)). As to the kind of experiment: Trypanosoma cruzi tyrosyl tRNA synthetase (TcYRS) SOP. Format: functional. Conditions: 30 µM.
Test [11] deals with Chromo domain-containing protein 1 (Saccharomyces cerevisiae (strain ATCC 204508 / S288c) (Baker's yeast)) (UniProt P32657). The experiment in a line: ScCHD-1 Enzyme Inhibition Assay. Further: in the data most compounds retested in dose-response had high values. Conditions: 30 µM. Format: functional.

Here are results for eight molecules from ChEMBL document CHEMBL3988442, “University of Dundee, Small-Polar-MMV Screening Library” (2021).

For some of these results: Measured potencies and affinities stand elsewhere.

Sequence of Chromo domain-containing protein 1 (Saccharomyces cerevisiae (strain ATCC 204508 / S288c) (Baker's yeast)) (P32657 whole entry, the tested form may be a part): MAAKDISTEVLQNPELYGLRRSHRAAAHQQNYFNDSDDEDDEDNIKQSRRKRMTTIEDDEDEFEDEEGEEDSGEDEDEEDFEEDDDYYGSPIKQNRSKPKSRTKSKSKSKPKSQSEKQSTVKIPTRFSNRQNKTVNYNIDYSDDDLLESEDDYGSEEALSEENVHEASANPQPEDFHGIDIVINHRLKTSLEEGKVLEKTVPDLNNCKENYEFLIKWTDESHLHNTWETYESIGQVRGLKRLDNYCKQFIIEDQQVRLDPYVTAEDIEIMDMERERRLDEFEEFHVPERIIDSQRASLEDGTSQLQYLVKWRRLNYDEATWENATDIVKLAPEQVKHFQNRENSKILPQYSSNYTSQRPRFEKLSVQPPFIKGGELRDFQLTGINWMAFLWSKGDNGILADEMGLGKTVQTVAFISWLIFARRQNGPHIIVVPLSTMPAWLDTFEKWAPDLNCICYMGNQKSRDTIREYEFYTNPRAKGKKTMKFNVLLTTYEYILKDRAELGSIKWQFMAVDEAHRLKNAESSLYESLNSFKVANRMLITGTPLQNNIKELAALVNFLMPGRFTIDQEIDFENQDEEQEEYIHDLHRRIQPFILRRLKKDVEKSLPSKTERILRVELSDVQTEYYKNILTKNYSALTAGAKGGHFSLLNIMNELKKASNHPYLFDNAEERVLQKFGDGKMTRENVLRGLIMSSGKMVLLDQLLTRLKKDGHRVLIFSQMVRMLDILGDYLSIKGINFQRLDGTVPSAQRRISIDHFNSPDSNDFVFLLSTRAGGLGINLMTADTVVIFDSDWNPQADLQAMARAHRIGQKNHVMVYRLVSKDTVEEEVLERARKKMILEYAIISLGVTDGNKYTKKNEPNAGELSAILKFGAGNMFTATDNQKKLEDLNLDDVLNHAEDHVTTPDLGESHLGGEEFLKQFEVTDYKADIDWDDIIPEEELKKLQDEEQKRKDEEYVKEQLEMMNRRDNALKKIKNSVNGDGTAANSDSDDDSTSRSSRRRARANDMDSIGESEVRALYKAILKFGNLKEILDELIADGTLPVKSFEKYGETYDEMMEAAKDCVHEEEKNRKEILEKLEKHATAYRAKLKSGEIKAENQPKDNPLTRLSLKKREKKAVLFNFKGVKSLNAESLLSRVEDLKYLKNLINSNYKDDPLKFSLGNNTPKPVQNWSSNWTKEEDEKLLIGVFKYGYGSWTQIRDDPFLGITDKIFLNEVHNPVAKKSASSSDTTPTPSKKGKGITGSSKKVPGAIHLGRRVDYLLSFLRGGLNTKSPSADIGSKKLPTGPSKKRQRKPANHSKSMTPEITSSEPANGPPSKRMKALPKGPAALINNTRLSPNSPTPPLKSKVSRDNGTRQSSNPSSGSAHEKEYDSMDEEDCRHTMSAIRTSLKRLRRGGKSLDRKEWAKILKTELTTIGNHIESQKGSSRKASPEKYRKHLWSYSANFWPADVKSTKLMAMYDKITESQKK
Sequence of Protein translocase subunit SecA (Escherichia coli (strain K12)) (P10408 whole entry): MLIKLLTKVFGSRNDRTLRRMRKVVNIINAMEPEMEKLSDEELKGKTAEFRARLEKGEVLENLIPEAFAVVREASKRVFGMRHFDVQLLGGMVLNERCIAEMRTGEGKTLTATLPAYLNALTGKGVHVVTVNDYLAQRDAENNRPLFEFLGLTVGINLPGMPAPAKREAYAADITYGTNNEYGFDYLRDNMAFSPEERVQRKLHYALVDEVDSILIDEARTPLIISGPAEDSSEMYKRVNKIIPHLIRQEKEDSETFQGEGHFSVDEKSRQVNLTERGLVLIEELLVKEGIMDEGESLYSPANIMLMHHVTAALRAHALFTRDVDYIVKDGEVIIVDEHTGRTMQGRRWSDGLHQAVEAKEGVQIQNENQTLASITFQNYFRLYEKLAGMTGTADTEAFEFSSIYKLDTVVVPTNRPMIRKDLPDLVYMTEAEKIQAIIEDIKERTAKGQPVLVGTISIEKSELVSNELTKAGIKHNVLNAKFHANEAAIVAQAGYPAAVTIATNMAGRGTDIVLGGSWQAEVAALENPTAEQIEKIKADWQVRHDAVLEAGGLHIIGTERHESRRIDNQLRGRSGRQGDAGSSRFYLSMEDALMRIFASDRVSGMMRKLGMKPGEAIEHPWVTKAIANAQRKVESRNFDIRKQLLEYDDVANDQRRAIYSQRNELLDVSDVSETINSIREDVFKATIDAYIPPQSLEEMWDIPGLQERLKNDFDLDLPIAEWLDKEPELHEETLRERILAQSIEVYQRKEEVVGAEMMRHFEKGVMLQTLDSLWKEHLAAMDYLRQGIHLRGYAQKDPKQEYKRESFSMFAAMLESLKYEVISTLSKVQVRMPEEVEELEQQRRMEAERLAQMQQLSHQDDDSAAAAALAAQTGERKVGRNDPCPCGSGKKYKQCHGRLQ
Sequence of Sialic acid-binding Ig-like lectin 9 (Homo sapiens) (Q9Y336 whole entry): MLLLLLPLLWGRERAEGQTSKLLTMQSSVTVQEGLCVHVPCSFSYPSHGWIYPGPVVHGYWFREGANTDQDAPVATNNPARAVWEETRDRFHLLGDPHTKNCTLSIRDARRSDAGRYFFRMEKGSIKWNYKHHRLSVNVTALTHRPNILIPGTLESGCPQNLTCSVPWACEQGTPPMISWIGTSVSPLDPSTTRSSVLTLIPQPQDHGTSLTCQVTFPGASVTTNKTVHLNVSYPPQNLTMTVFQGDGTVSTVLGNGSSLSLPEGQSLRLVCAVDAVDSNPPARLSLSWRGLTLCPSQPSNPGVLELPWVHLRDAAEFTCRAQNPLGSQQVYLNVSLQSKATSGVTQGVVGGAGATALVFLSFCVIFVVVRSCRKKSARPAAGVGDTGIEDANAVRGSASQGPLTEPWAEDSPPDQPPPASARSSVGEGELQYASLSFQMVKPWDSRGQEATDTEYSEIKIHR

Turning to `Fc1ccc(CN2CCCN(Cc3cscn3)CC2)cc1`, the Percent Effect in test [1] was -1.59%; in test [2] it was 18.2%; in test [3], -0.0725%; in [4] it was -10.1%; in test [5], -1.27%; in test [6] it was 1.05%. Further, the Percent Effect in test [7] was 9.46%; in test [8], 30.6%; in [9] it was 8.57%; in [10], 25.9%; in [11], -21.9%.

Regarding `O=C(c1cscn1)N1CCC[C@]2(C[C@H](OCC3CC3)CO2)C1`, the Percent Effect in test [1] is -1.77%; in [2], -2.67%; in [3] it was 6.38%; in [4], 4.3%; in test [5] it was 5.91%; in [6] it was 0.233%. Moreover, the Percent Effect is 3.08% in test [7]; 2.38% in [8]; 4.25% in test [9]; 1.28% in test [10]; 1.14% in test [11].

For `COc1ccc(CN(C)C(=O)CCC(=O)c2cccs2)c(OC)c1OC`, the Percent Effect in test [1] was -2.26%; in test [2], -2.74%; in test [3] it was -1.79%; in [4], 9.32%; in test [5], 2.78%; in [6], -6.39%. In addition, the Percent Effect in test [7] is 10.7%; in test [8] it was 18.4%; in [9] it was 9.38%; in test [10], 21%; in [11], 2.3%.

For `O=C(c1cnco1)N1C[C@@H]2CC[C@H](Oc3ccccc3F)[C@@H]2C1`, the Percent Effect in test [1] was -8.63%; in [2] it was -6.76%; in test [3], 3.39%; in test [4], -7.43%; in test [5], -3.16%; in test [6] it was -2.09%. Moreover, the Percent Effect in [7] was 3.74%; in test [8], 25.5%; in [9], -4.3%; in [10], -9.09%; in test [11], -6.6%.

Take `Fc1ccc(CN2CCC(c3nccnc3-n3ccnc3)CC2)cc1`: the Percent Effect is -8.16% in test [1]; 17.6% in test [2]; 8.26% in [3]; 0.663% in [4]; 3.75% in [5]; -3.02% in test [6]. In addition, the Percent Effect in test [7] is 12.5%; in [8] it was 17.9%; in test [9], 3.23%; in test [10] it was 3.9%; in test [11] it was -17.3%.

`CO[C@H]1CCN(c2ccc(C)nn2)[C@H]1Cc1cnn(C)c1`: the Percent Effect in [1] is -5.98%; in test [2], 2.7%; in [3], -6.04%; in test [4], 1.75%; in test [5] it was 0.977%; in [6] it was 0.417%. The Percent Effect was 14.4% in test [7]; -17.9% in [8]; 9.9% in test [9]; 11% in [10]; -6.2% in test [11].

Regarding `CC(C)C(C(=O)N1CCCN(Cc2nccn2C)CC1)N1CCCC1` (stereo not drawn), the Percent Effect in test [1] was -1.38%; in [2] it was 21.6%; in test [3], -0.295%; in [4] it was -3.06%; in test [5], -1.58%; in [6], -2.77%. The Percent Effect in test [7] is 10.6%; in [8] it was 20%; in [9], 2.97%; in test [10], 13.4%; in test [11], -5.79%.

In the case of `COc1ccc(C(=O)Nc2cnn(CC(=O)NC3CCCC3)c2)c(O)c1`, the Percent Effect in [1] is -2.21%; in test [2], 13.7%; in test [3], -8.3%; in test [4] it was 5.57%; in [5], 3.77%; in test [6] it was 0.798%. The Percent Effect in [7] was 9.16%; in [8] it was -10.3%; in test [9], 11.5%; in [10] it was 25.9%; in test [11] it was -3.82%.
